Laboratory results: PubChem BioAssay AID1839 (Johns Hopkins Ion Channel Center, 2009)
Screen size: about 2,400 compounds; about 220 (9.2%) were called active. Only a selection was taken, and actives are over-represented in it overall. Values without a mark were called inactive.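 Rule for the calls: active = signal change above the mean of dofetilide-free buffer controls plus 3 SD, so a positive margin; inactive = the rest.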

experiment: nonspecific flux effects in parental CHO-K1, confirmation, counter-screen for hERG block protection project, cell-based, CHO-K1 parental line, FluxOR thallium flux (AID 1839); conditions: CHO-K1 parental cells, FluxOR thallium flux fluorescence; at 10 µM;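 note: compounds applied alone with no dofetilide to cells lacking hERG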

Structure (SMILES)	signal change vs control minus 3*SD hit threshold (margin above threshold, higher = more increase)
Cc1ccc(NC(=O)c2ccc3c(c2)OCO3)cc1Cl	-25.4%
CC(=O)c1n[nH]nc1NC(=O)c1ccccc1	-17.2%
Cc1ccc(/C=N/NC(=O)c2cc(C)oc2C)o1	-22.9%
O=C(NCC1CCCO1)c1ccc2c(=O)n(Cc3ccco3)c(SCC(=O)N3CCCC3)nc2c1 (stereo not given)	-14.7%
C=CCN(CC=C)C(=S)NC(=O)c1ccc(OC)c(Br)c1	4.6% (active)
CCOc1ccc(NC(=S)NS(=O)(=O)c2cc(Br)ccc2OCC)cc1	-3.6%
C[n+]1ccccc1/C=C/c1c(F)cccc1F	-21.1%
Cc1ccc(C(=C2C3C=CC2C2C(=O)NC(=O)C32)c2ccc(C)cc2)cc1 (stereo not given)	-28.1%
O=c1c2cccnc2[nH]c(=S)n1CCC1=CCCCC1	14.4% (active)
S=c1nc(-c2ccccc2)c(-c2ccccc2)n[nH]1	-37%
CCOC(=O)c1sc(NC(=S)NC(=O)c2cccc(OC)c2)nc1C	-15.5%
CC(C)=CCCC1=CCC2C(=O)NNC(=O)C2C1 (stereo not given)	-33.3%
COc1ccc(C(=O)Nc2ccccc2C(=O)O)cc1Cl	-30.4%
CSC1=C(C#N)C(CC(C)C)C2=C(CCCC2=O)N1 (stereo not given)	-26.3%
CCCCN1C(=O)/C(=C2/Sc3ccc(Cl)cc3N2CC)SC1=S	-39.8%
CCOc1ccc(S(=O)(=O)Nc2nc3ccccc3nc2-n2ccc(=NC(=O)c3cccs3)cc2)cc1	-31.9%
O=c1c2cc(Br)ccc2nc(-c2ccc(Cl)cc2)n1O	48.2% (active)
COc1ccccc1NC(=O)C(=O)NNC(=O)COc1ccc2ccccc2c1	59.2% (active)
Oc1c(N=NC(=S)Nc2ccccc2F)c2ccccc2n1Cc1ccccc1	-17.5%
Cc1ccc2c(c1)c1nnc(SCC(=O)Nc3ccc(N(C)C)cc3)nc1n2CC(=O)O	-28.5%
O=c1c2[nH]c3ccccc3c2nc2n1CCCS2	-3.7%
Cc1nc(-c2nc(-c3c(C(=O)NNC(=O)c4ccc(Cl)cc4)noc3C)cs2)cs1	-33.4%
O=C1C(c2ccccc2)C(c2ccccc2)NC(c2ccccc2)C1c1ccccc1 (stereo not given)	-27.2%
O=C(NC(=S)Nc1ccc(C(F)(F)F)cc1)c1csnn1	48.4% (active)
S=c1[nH]cnc2scc(-c3ccccc3)c12	-3.2%
O=c1cc(-c2ccccc2)cc(-c2ccccc2)n1O	-22.5%
COc1cc(NC(=O)c2ccccc2OCc2ccccc2)cc(OC)c1OC	-34.3%

Structure (SMILES)	signal change vs control minus 3*SD hit threshold (margin above threshold, higher = more increase)
Cc1csc2c(N3CCCCC3)ncnc12	-19.8%
COc1ccc(C(=O)NC(=S)N(Cc2ccccc2)Cc2ccccc2)cc1	7.4% (active)
Cc1ccc2nc(NC(=S)NC(=O)c3ccco3)sc2c1	13.7% (active)
O=C(NC(=S)N(CCO)Cc1ccccc1)c1cc(Br)ccc1Cl	-12.2%
COc1ccc(/C=C/C(=O)Nc2ccccc2C(=O)O)cc1	-18.6%
CC(C)(C)C(=O)NC(=S)N1CCOCC1	-15.9%
O=C1NC(=O)C2(COC(c3cccc([N+](=O)[O-])c3)OC2)S1 (stereo not given)	-28.4%
CC1CCCCC1NC(=S)NC(=O)c1sc2ccccc2c1Cl (stereo not given)	-26.5%
Cc1cc(C(=O)NNC2CC(=O)N(c3ccc4ccccc4c3)C2=O)c(C)o1 (stereo not given)	-24.7%
Oc1c(N=Nc2ccccn2)ccc2ccccc12	-28.3%
CCCOc1ccc(OC(=O)c2ccc(Br)o2)cc1	-5.2%
Cc1ccc(-c2nc(N)s[n+]2-c2ccccc2)cc1	-7.8%
Cc1cc(Cl)ccc1OC(C)C(=O)NCCc1ccc2c(c1)OCCO2 (stereo not given)	-37.2%
Cc1cc(S(=O)(=O)N2CCOCC2)ccc1OCC(=O)NCc1ccco1	-27.2%
C/C(=C\C(=O)c1ccccc1)NNC(=O)c1ccc(Cl)cc1	-4.7%
Cc1nnc2ccc(-c3cccc(NC(=O)c4ccc(Cl)nc4)c3)nn12	-41.7%
CC(=O)Nc1ccc(NC(=O)CSc2ncc(C(=O)Nc3ccc(Cl)cc3)c(=O)n2C)cc1	-22.1%
CCc1ccc(S(=O)(=O)NC(=S)NC2CCCCC2)cc1	1.9% (active)
COc1ccccc1NC(=O)C(=O)NNC(=O)c1ccco1	6.5% (active)
CCCCOC(=O)c1ccc(NC(=S)NC(=O)c2c(Br)c(C)nn2C)cc1	6.3% (active)
CC(C)(C)NC(=O)C(=O)NNC(=O)COc1ccc(Br)cc1	6.9% (active)
Cc1cc2ccccn2c1C(=S)NC(=O)c1ccccc1	2.8% (active)
CCCn1c(CC)nc([N+](=O)[O-])c1S(=O)(=O)c1ccccc1	-15.2%
Cc1c(C#N)c(O)[nH]c(=O)c1N=Nc1ccc(Br)cc1C(=O)O	-28.4%
Cc1cc(=O)oc2cc(OC(C(=O)O)c3ccccc3)ccc12 (stereo not given)	-33.7%
Cc1ccc(C(=O)NNC(=S)NC(=O)c2ccc(Cl)cc2)cc1	-46.2%
COc1cc(OC)cc(C(=O)NNC(=O)C(=O)Nc2cc(OC)c(Cl)cc2OC)c1	23.8% (active)

Structure (SMILES)	signal change vs control minus 3*SD hit threshold (margin above threshold, higher = more increase)
Cc1ccc(-c2csc3nc[nH]c(=S)c23)cc1C	-21.7%
CC(C)CC(=O)Nc1nc(=S)ss1	-30.3%
Cc1c(Cl)cccc1NC(=S)N=Nc1c(O)n(CN2CCOCC2)c2ccccc12	-31.2%
CC(NC(=O)NC1CCCCC1)c1ccc2c(c1)OCO2 (stereo not given)	-5.4%
Cc1ccc(NC(=O)C(=O)NNC(=O)c2cccs2)cc1	27.4% (active)
O=C(N/N=C/C(Cl)=C/c1ccc([N+](=O)[O-])cc1)C(=O)Nc1ccc(C(=O)O)cc1	-32.7%
CCOC(=O)Cc1csc(NC(=S)NC(=O)c2ccc(Cl)cc2)n1	-26.4%
Cc1ccc(NC(=O)c2c([N+](=O)[O-])c(C(C)(C)C)nn2C)cc1	-22.3%
CCn1c(SCC(=O)NC(=O)NCc2ccco2)nc2sc(C)c(C)c2c1=O	-17.8%
CCCn1c(SCN2C(=O)c3ccccc3C2=O)nc2cc(Cl)ccc2c1=O	-10.9%
COCCNC(=O)C(c1ccncc1)N(C(=O)Cn1nnc2ccccc21)c1ccc(OC)cc1 (stereo not given)	-24.4%
Cc1ccc(C(=O)Sc2cccccc2=O)cc1	-20.3%
S=c1nc(-c2ccccc2)[nH]c2ccc(Br)cc12	52.8% (active)
CCc1ccc2c(c1)c(N=NC1=NC(=O)CS1)c(O)n2CC	1% (active)
COc1ccc(-n2c(SCc3ccccn3)nc3c(c2=O)SCC3)cc1OC	-16.3%
O=C(COc1ccccc1Cl)NC(=S)Nc1ccccc1N1CCCC1	-25.7%
CCOC(=O)C1C(c2ccccc2)C(C(=O)OCC)C1c1ccccc1 (stereo not given)	-27.3%
CCNC(=S)Nc1nc2c(cc1C(=O)OCC)CCCC2	-12.5%
Cc1ccc(/C=N/NC(=O)c2cc(-c3ccncc3)nc3ccccc23)o1	-58.7%
O=[N+]([O-])c1cccc(/C=C/c2nc(C=Nc3ccccc3)c(O)o2)c1	-34.1%
COc1cc(CNn2nnnc2N)ccc1OCC(=O)NC(C)(C)C	-34.7%
Cc1ccc(N=Cc2cc(Br)cc(Cl)c2O)cc1	-4.8%
O=C(NC(=S)Nc1nc2ccc(F)cc2s1)c1ccco1	47% (active)
CCOC(=O)c1c(-c2ccc(C)o2)csc1NC(=S)NC(=O)N(C)C	-14.3%
CCCCn1c(=S)[nH]c2ccccc2c1=O	-18.2%
Nn1c(SCC(=O)Nc2ccc(OC(F)F)cc2)nnc1-c1ccco1	-27%
Cc1ccc(N=Nc2ccc(O)c3ncccc23)cc1	-33.4%

Structure (SMILES)	signal change vs control minus 3*SD hit threshold (margin above threshold, higher = more increase)
Cn1c(=S)[nH]c2sc3c(c2c1=O)CCC(C(C)(C)C)C3 (stereo not given)	32% (active)
O=C1CC(O)(C(F)(F)F)Oc2c1ccc1ccccc21 (stereo not given)	-3%
O=C(NC(=S)N1CCN(c2nc(-c3ccccc3)cs2)CC1)c1cncc(Br)c1	-12.3%
COc1cc(NC(=O)CCCOc2ccc(Cl)cc2Cl)c(C(=O)O)cc1OC	-17.7%
S=c1nc(C2CC2)[nH]c2ccccc12	-0.5%
COc1ccc(NC(=S)NC(NC(=O)c2cccc3ccccc23)C(Cl)(Cl)Cl)c([N+](=O)[O-])c1 (stereo not given)	-33.1%
CCCCC1C2=C(CCCC2=O)OC2=C1C(=O)CCC2	-34.5%
CCSc1nc2c(sc3ccccc32)c(=O)n1C(C)C	-0.8%
O=C(NC(=S)Nc1nc2c(s1)CSc1ccccc1-2)c1ccccc1	-20.9%
CCCn1c(O)c(N=NC(=O)c2ccco2)c2ccccc21	29.8% (active)
Cc1cc(-c2cccnc2)c(C#N)c(SCc2cccc(F)c2)n1	-37.3%
Cc1[nH]n(-c2ccc(F)cc2)c(=O)c1/C=N/c1sc2c(c1C#N)CCCC2	-1.9%
CCOC(=O)c1sc(NC(=S)NC(=O)c2ccccc2)nc1C	-3.4%
C=CCSc1nc2sc3c(c2c(=O)n1CC)CCc1ccccc1-3	-22.2%
CC(C1CC2CCC1C2)n1c(-c2cccs2)n[nH]c1=S (stereo not given)	-18.6%
Oc1c(Cl)cc(Cl)cc1Sc1cc(Cl)cc(Cl)c1O	53.5% (active)
COc1ccccc1C(=O)NNC(=S)NC(=O)c1sc2ccccc2c1Cl	-27.2%
COCCn1c(=S)[nH]c2sc3c(c2c1=O)CCCC3	-5.6%
CCN(CC)c1ccc(NC(=S)NC(=O)c2ccco2)cc1	-1.8%
CC1Cc2cc(S(=O)(=O)NCc3ccccc3)ccc2N1C(=O)C1CCC1 (stereo not given)	-33.7%
O=C(NC(=S)N(CCc1ccccc1)CCc1ccccc1)c1ccco1	-17.5%
CCOc1ccc(C(C)NC(=S)NC2CCCCC2)cc1 (stereo not given)	-15.5%
Cc1cccc(-n2cc(-c3ccccc3)[nH]c2=S)c1	-28%
COCC1CCCN(C(=O)c2ccc3oc(C(C)C)nc3c2)C1 (stereo not given)	-17.8%
